Screening data from PubChem BioAssay.
Hits are enriched below; roughly 14% of the tested compounds scored in any of these assays.
CRE-bla Fsk – Cell signaling CRE-BLA (Fsk stim); CHO CRE-bla reporter (cAMP response element driving beta-lactamase), forskolin EC10, beta-lactamase ratio; Potency, µM (highest dose often 38.2 µM), for the others: top-dose activity change, negative = inhibition, usual class: activators; 2.5% of 71,000 active; AID 662, 2007; active means well fitted activation curve with a large enough effect in the signal ratio, with a control signal flat, not every such curve was filed as active; inconclusive means small, poorly fitted or top-dose-only effect, or effect the other way, or a change in a side signal; the % refers to the signal ratio; further: potency means the concentration at half of the fitted maximal effect; % of control where 0% means no effect
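Modulation of forskolin-driven signalling is measured in CHO cells carrying a CRE-controlled beta-lactamase reporter. Cells are stimulated with EC10 NKH 477 in the presence of titrated compound for 3 h at 37 °C, then loaded with CCF4 for 2 h at room temperature.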
4-MU autofl – qHTS Assay for Spectroscopic Profiling in 4-MU Spectral Region. compound autofluorescence, 340/450 nm, 4-MU equivalents; hits give high values. max dye-equivalent concentration, M. 11% of 59,000 active. AID 589, 2007; in the data active means max dye-equivalent concentration above about 10 nM; inconclusive means mostly about 1.1 nM to 9.6 nM
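Intrinsic fluorescence at 340/450 nm (ex/em) was read after 15 min at room temperature in pH 8.0, 100 mM Tris. Each compound concentration expressed as 4-MU-equivalent concentration from a six-point 4-MU standard series on each plate.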
HSD17B inh – qHTS Assay for Inhibitors of HSD17B4, hydroxysteroid (17-beta) dehydrogenase 4; recombinant HSD17B10, NADH fluorescence kinetic; Potency, µM (titrated, usually from 57.1 µM), for inactives: at the top dose activity change, negative = inhibition, hits mostly inhibitors; 7.6% of 75,000 active; AID 893, 2007;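 further: the protocol describes HADH2 (HSD17B10) and not the HSD17B4 of the title; potency means the concentration at half of the fitted maximal effect; on the % scale 0 is the no-effect control and ±100 the full control effect; nearly all actives have a fitted effect of over 70% in size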
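20 nM HADH2, pH 9.0 Tris/Tween; cpd preinc 15 min RT; start w/ 1 mM NAD+ + 90 uM b-hydroxybutyryl-CoA; kinetic fluor ex360/em450 q30s x 4 min; delta last-first.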
A350 autofl – qHTS Assay for Spectroscopic Profiling in A350 Spectral Region; 11% of 59,000 active; AID 590, 2007; max dye-equivalent concentration, M; Compound autofluorescence, 340/450 nm, Alexa 350 dye-equivalents; hits give high values; in the data active means max dye-equivalent concentration above about 10 nM; inconclusive means mostly about 1.1 nM to 9.6 nM
AID923 – qHTS Assay for Allosteric/Competitive Inhibitors of Caspase-1: Spectroscopic Profiling in AFC Spectral Region. compound fluorescence, AFC spectral region (405/520 nm). Potency, µM (series often up to 57.5 µM), for the others: top-dose fluorescence increase, usual class: activators. 1.1% of 75,000 active. AID 923, 2007; further: potency means the concentration at half of the fitted maximal effect; 0% is about no effect
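Compound autofluorescence profiled at 405 nm ex/520 nm em during kinetic caspase 1 run (50 nM enzyme, 5 uM Ac-WEHD-AFC, HEPES pH 7.5, 10 mM DTT). Titration up to 57 uM; baseline from regression intercept, normalized to AFC standard curve.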
HADH2 inh – qHTS Assay for Inhibitors of HADH2 (Hydroxyacyl-Coenzyme A Dehydrogenase, Type II). Potency, µM (top dose mostly 57.1 µM), without a hit: top-dose activity change, negative = inhibition, actives largely listed as inhibitors. 3.4% of 73,000 active. 3-hydroxyacyl-CoA dehydrogenase type-2 (Homo sapiens), Q99714. recombinant HADH2, NADH fluorescence, beta-hydroxybutyryl-CoA; further: potency means the concentration at half of the fitted maximal effect; on the % scale 0 is the no-effect control and ±100 the full control effect; nearly all actives have a fitted effect of over 60% in size
Target sequence (Q99714 whole entry, looked up, one chain of several): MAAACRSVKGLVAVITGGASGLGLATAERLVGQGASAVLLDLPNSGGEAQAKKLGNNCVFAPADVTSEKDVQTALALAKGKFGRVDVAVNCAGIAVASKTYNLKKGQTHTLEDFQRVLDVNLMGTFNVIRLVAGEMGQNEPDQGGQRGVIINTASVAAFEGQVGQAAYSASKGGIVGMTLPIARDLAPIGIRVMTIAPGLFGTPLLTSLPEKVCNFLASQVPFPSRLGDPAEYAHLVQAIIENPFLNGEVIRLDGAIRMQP
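Read-out: 360 nm excitation, 450 nm emission, kinetic over 4 min. Conditions: His-tagged human HADH2 20 nM, pH 9.0 Tris with Tween-20, 1 mM NAD+, 90 uM beta-hydroxybutyryl-CoA.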
CHO tox 24h – Cell Viability - CRE-beta lactamase CHO cell - 24 hr assay. 120 tested, under 10 active. CRE-bla CHO viability, ATP luminescence, 24 h. activity, negative = viability loss, % at 46.1 µM. AID 905, 2007. shares compounds with CRE-bla Fsk
CHO tox 40h – Cell Viability - CRE-beta lactamase CHO cell - 40 hr assay. shares compounds with CRE-bla Fsk. CRE-bla CHO viability, ATP luminescence, 40 h. Potency, µM, without a hit: max response, usual class: inhibitors. 120 tested, under 10 active
CREB luc CRC – Confirmation Concentration-Response Assay for Cell signaling CRE-BLA (Fsk stim) - HEK293 CREB Luciferase; shares compounds with CRE-bla Fsk; HEK293 CRE-luc2P, NKH477 EC10 potentiation, luminescence, 4 h; Potency, µM (series often up to 38.3 µM), without a hit: at the highest dose activity, positive = activation, hits mostly activators; 80% of 120 active; AID 907, 2007
Numbers without * were called inactive; i = inactive; ? = inconclusive; / = not tested or not shown; [ ] = another dose, or the depositor's remark. Unless noted, the call rests on the fitted dose curve; in most records, active means well fitted curve in the direction sought with a large enough effect; inconclusive means small, poorly fitted or top-dose-only effect, or another doubt; inactive means no such curve, though single readings can be large; an effect the other way counts as inactive or inconclusive.

SMILES	CRE-bla Fsk	4-MU autofl	HSD17B inh	A350 autofl	AID923	HADH2 inh	CHO tox 24h	CHO tox 40h	CREB luc CRC
COc1cc(-c2nnc3sc(C4CCCCC4)nn23)cc(OC)c1OC	1µM*	i	-28%	i	-3%	-5%	?	?	0.13µM*
Nc1nc(CSCc2ccccc2)nc(N2CCOCC2)n1	26%	i	-1%	i	1%	-10%	3	-12%	2.8µM*
CCOc1cc2[nH]c(=O)n(CCCCCC(=O)NCc3ccc4c(c3)OCO4)c(=O)c2cc1OCC	?	i	7%	i	0%	6%	/	/	/
CCCCN1CCC(n2c(=O)[nH]c3ccccc32)CC1	-2%	i	-5%	i	-1%	12%	/	/	/
COc1ccc(Nc2nc(Nc3ccc(OC)cc3)nc(-n3[nH]c(=O)c(C)c3C)n2)cc1	/	i	/	i	/	/	?	?	0.5µM*
C=CCNc1nc(Nc2ccc(OC)cc2OC)nc(OCC)n1	5µM*	i	-4%	i	4%	8%	-1	-11%	10µM*
CCOc1ccc(C2c3c(oc4ccccc4c3=O)C(=O)N2c2ccc(C)cn2)cc1OC (centres undefined)	2µM*	/	0%	/	1%	-5%	-9	-27%	10µM*
CC(C)(C[C@@]1(C)NC(=O)NC1=O)OCc1ccccc1	7%[7.6 µM]	i	1%[11.4 µM]	i	2%[11.5 µM]	5%[11.4 µM]	/	/	/
CC(=O)N1CCN(c2ccc(Nc3nc(C)nc4c3oc3ccccc34)cc2)CC1	1µM*	i	?	i	-1%	-7%	-10	?	?
COc1c2c(nc3ccccc13)O[C@@H]([C@@](C)(O)CO)C2	7%	i	4%	i	-1%	12%	/	/	/
O=C(O)CC[C@]1(C(=O)O)CCC(=O)c2ccccc21	12%[7.6 µM]	i	5%[11.4 µM]	i	3%[11.5 µM]	3%[11.4 µM]	/	/	/
Cc1ccc(Nc2c3c(nc4ncnn24)CCC3)cc1	17%	i	-1%	i	1%	3%	10	-14%	13µM*
CCN(C(=O)c1cn(C)c(=O)c2cc(OC)c(OC)cc12)c1ccccc1C	?	i	-21%	i	1%	6%	-3	-7%	5µM*
CN1CCN(S(=O)(=O)c2ccc(N(C)Cc3cccs3)nc2)CC1	-10%	i	2%	i	-2%	13%	/	/	/
CNC(=O)CSc1nnc(-c2cc3c(C)nn(-c4ccccc4)c3s2)n1C	13%	i	0%	i	0%	23%	/	/	/
COc1ccc(OC2C=CC(c3ccccc3)OC2CO)cc1 (centres undefined)	/	/	4%[11.4 µM]	/	2%[11.5 µM]	-2%[11.4 µM]	/	/	/
Cc1ccc(C(=O)N2CCN(C(=O)CN3CCOCC3)C2)cc1	?	/	0%	/	2%	12%[11.4 µM]	/	/	/
c1cnc(N2CCN(c3nc4ccccc4n4cnnc34)CC2)nc1	2.5µM*	i	4%	i	-1%	?	-19	?	7.9µM*
CN(C)c1nc(N(C)C)nc(N(C)C)n1	6%[17.1 µM]	i	-1%	i	1%	?	3	-3%	?
